BH1578 lux ind: inducers of Vibrio cholerae quorum light production without autoinducers, primary screen, BH1578 luxS cqsA deficient, single point; V. cholerae BH1578 lux reporter, luminescence, 6 h; activation, % at 18.7 µM; 350,000 compounds, 0.16% hits; AID 588436, 2011; in the data active = activation mostly above about 9.7%, no sharp cut-off; inconclusive = no clear call, values can overlap the other calls; inactive = mostly below about 3.7%
Mtb BioA inh: M. tuberculosis BioA enzyme inhibitors, primary screen, biochemical, plate reader, single point, HTS; AID 602481, 2012; purified M. tuberculosis BioA enzyme; inhibition, % at 9.99 µM; 360,000 compounds, 0.096% hits; 7,8-diaminopelargonic acid synthase BioA (Mycobacterium tuberculosis); in the data active = inhibition above about 40%; inconclusive = no clear call, values can overlap the other calls
TcdB GH inh: TcdB glycohydrolase inhibitors, primary screen, biochemical, single point, plate reader; Toxin B (Clostridioides difficile), P18177; TcdB glycohydrolase enzymatic assay; inhibition, % at 9.99 µM; 350,000 compounds, 0.24% hits; AID 652162, 2013; in the data active = inhibition above about 10%
FadD28 FP inh: inhibitors of FadD28 bisubstrate probe binding, primary screen, biochemical, fluorescence polarization, single point | Mycobacterium tuberculosis FadD28 fatty-acid-AMP ligase | inhibition, % at 12.5 µM | 360,000 compounds, 0.22% hits | AID 588549, 2011; in the data active = inhibition above about 8.5%, passing the limit was not always enough; inconclusive = no clear call, values can overlap the other calls
Starred values were filed as active, the others as inactive; i = inactive; u = inconclusive; x = no result shown. Compounds with a hit are over-represented: about 0.54% of the library has one in this group of screens.

SMILES | BH1578 lux ind | Mtb BioA inh | TcdB GH inh | FadD28 FP inh
CC1(C)CCC[C@@]2(C)CC=C(C(=O)O)[C@@H]3C[C@]312 | -1 | -2 | 0 | 9.1*
O=C(O)c1ccc(Nc2nc(-c3cc4ccccc4oc3=O)cs2)cc1O | 0 | x | 0 | 30*
O=C(C[C@H]1C[C@H]2c3cc(NC(=O)c4ccc5c(c4)OCO5)ccc3O[C@H]2[C@H](CO)O1)NCc1cccc(F)c1 | x | -1 | 14* | x
O=C(CCN1CCCCC1)NCC[C@@H]1CC[C@@H](NC(=O)C2CCCCC2)[C@@H](CO)O1 | x | x | -1 | x
CCCCn1cnc2c(oc3nc4c(cc32)CCCC4)c1=O | i | 1 | 0 | -4
O=C1/C(=C\c2cc([N+](=O)[O-])ccc2O)SC(=S)N1Cc1ccc(Cl)cc1 | 0 | -11 | 6 | 8.6*
C[C@@H]1CN([C@H](C)CO)C(=O)c2cc(-c3ccc(F)cc3)cnc2O[C@H]1CN(C)CC1CCCCC1 | x | 1 | -3 | x
CCOc1ccccc1-n1c(C)nc2cc(C(=O)O)ccc21 | -3 | x | 20* | 1
COc1ccc(C#Cc2ccc3c(c2)[C@@H]2[C@@H](CCN2C(=O)C2CCCC2)[C@H](CO)N3)cc1 | x | x | 0 | x
Cc1ccc(Oc2c(CO)c(-c3ccccc3)nn2C)cc1 | 1 | x | 12* | 0
COc1ccc2c3c(n(C)c2c1)[C@H](CO)N(S(C)(=O)=O)CC31CCN(Cc2cccnc2)CC1 | x | x | 1 | x
CN1CCN(c2ccc([N+](=O)[O-])c3no[n+]([O-])c23)CC1 | 3 | -33 | 1 | 1
COC(=O)/C=C/C(=O)Nc1ccc(O)c(Cl)c1 | 0 | x | 31* | 1
COCC(=O)Nc1ccc2c(c1)OC[C@H](C)N(Cc1cccc(F)c1)C[C@@H](C)[C@H](OC)CN(C)C2=O | x | x | -1 | x
CCS(=O)(=O)c1ccc2oc(Nc3ccc(C(C)(C)C)cc3)nc2c1 | 3 | 0 | 12* | -3
NC(=S)N=Nc1c(O)[nH]c2ccc(F)cc12 | -1 | x | 1 | 1
COc1ccccc1C(=O)Nc1cccc(Oc2c(F)c(F)c(F)c(F)c2F)c1 | 0 | -2 | 13* | -3
O=C(CC1CC1)N1CC(=O)N2[C@H](CO)[C@H](c3ccc(C#Cc4cccc(F)c4)cc3)[C@@H]2C1 | x | x | 0 | x
Cc1noc(C)c1NC(=O)Nc1cccc2c1O[C@H](CN(C)C(=O)Nc1ccc(C(F)(F)F)cc1)[C@H](C)CN([C@@H](C)CO)C2=O | x | 4 | x | x
CNc1ccc2nc3ccccc3[n+](C)c2c1 | i | 4 | -2 | 57*
CCc1c(O)nc(SCC(=O)Nc2nc3ccccc3s2)n(-c2ccccc2)c1=O | i | 0 | 1 | 14*
COc1cc(C(=O)Nc2ccc(NC(=O)c3ccccc3)nc2)cc(OC)c1OC | 1 | -1 | 1 | -1
O=C(NC(=S)Nc1ccc(O)cc1)c1ccccc1Cl | i | 0 | 17* | -1
O=C(C[C@H]1C[C@H]2c3cc(NC(=O)NC4CCCC4)ccc3O[C@H]2[C@@H](CO)O1)NCc1cccnc1 | x | x | 1 | x
COC(=O)CCC(=O)OC1(C)C(=O)C2=CN(c3ccc(OC)cc3)C(c3ccc(OC)cc3)=CC2=C(Br)C1=O (configuration not stated) | -3 | -1 | x | -1
SMILES | BH1578 lux ind | Mtb BioA inh | TcdB GH inh | FadD28 FP inh
C[C@@H]1CN([C@@H](C)CO)C(=O)c2cc(NC(=O)CCC(F)(F)F)ccc2O[C@H]1CN(C)S(=O)(=O)c1cn(C)cn1 | x | -1 | 0 | x
COc1cc(/C=N/NC(=O)Cn2nnc3ccccc32)ccc1O | 0 | x | 12* | -2
CCOc1ccccc1C(=O)NCC(=O)NNC(=O)c1cccc(S(=O)(=O)Nc2ccc(OC)cc2)c1 | 536* | x | 3 | -3
COc1ccc(C2=CC3=C(Br)C(=O)C(C)(OC(=O)c4cccs4)C(=O)C3=CO2)cc1 (configuration not stated) | i | -2 | -1 | 16*
CC(C)(C)c1csc(NC(=O)Cn2c(=O)oc3ccccc32)n1 | -1 | 8 | x | 11*
COc1cccc(NC(=O)N[C@@H]2C=C[C@@H](CC(=O)NCc3ccccn3)O[C@@H]2CO)c1 | x | -3 | 0 | x
OCCNc1nc(Nc2cccc(O)c2)nc2ccccc12 | i | x | 3 | -5
CCOC(=O)C1(CCc2ccccc2)CCN(C(=O)C2=C(C)OCCO2)CC1 | i | x | 2 | -1
COc1ccccc1CNC(=O)CNC(=O)N1CC(=O)Nc2ccccc21 | 0 | 0 | 11* | 0
CO[C@@H]1CN(C)C(=O)c2cc(NC(=O)C3CCCCC3)ccc2OC[C@H](C)N(Cc2nccs2)C[C@@H]1C | x | -3 | -1 | x
Cc1cc(C)c(Nc2cc(S(=O)(=O)O)c(N)c3c2C(=O)c2ccccc2C3=O)c(C)c1 | -3 | x | x | 64*
COc1ccc(CC(=O)Nc2nnc(SCc3ccccc3)s2)cc1S(=O)(=O)N1CCOCC1 | i | -2 | x | 13*
C[C@H](CO)N1C[C@H](C)[C@H](CN(C)S(=O)(=O)c2ccc(C#N)cc2)Oc2ncc(C#Cc3ccc(C(F)(F)F)cc3)cc2C1=O | x | x | -1 | x
O=C(Nc1cccnc1)c1ccccc1Oc1ccccc1 | x | 4 | x | -1
Nc1ccc(-c2nc3ccc(N)cc3o2)cc1 | 0 | 0 | 11* | 0
Cc1cc(C)c(S(C)(=O)=O)c(Oc2cccc(Cl)c2)n1 | 0 | 3 | x | -1
CN(C)c1ccc(N=Nc2ccc(S(=O)(=O)O)cc2)c2ccccc12 | 0 | 4 | x | 14*
COc1cc(NC(=O)CSc2ccc3c(c2)OCCO3)cc(OC)c1OC | i | -3 | x | -1
Cc1noc(C)c1S(=O)(=O)N(C)C[C@H]1Oc2ccc(NC(=O)C3CCCCC3)cc2CC(=O)N([C@H](C)CO)C[C@H]1C | x | 3 | 2 | x
O=S(=O)(Oc1ccccc1-c1ccccc1)c1ccccc1 | i | -3 | 12* | 0
Cc1cc(O)c(C=O)c2c1C(=O)Oc1c(CO)c(O)c3c(c1O2)C(O)OC3=O (configuration not stated) | -1 | 1 | x | 18*
CCc1ccc2oc(-c3cc(N)ccc3O)nc2c1 | -4 | 0 | x | 1
Cc1ccc(S(=O)(=O)Nc2ccc3c(c2)C(=O)N([C@@H](C)CO)C[C@H](C)[C@H](CN(C)S(=O)(=O)c2ccc(F)cc2)O3)cc1 | x | x | 1 | x
C[C@H](CO)N1C[C@H](C)[C@H](CN(C)S(=O)(=O)c2cn(C)cn2)OCCCC[C@H](C)Oc2ccc(NS(=O)(=O)c3ccccc3)cc2C1=O | x | 0 | 1 | x
O=C1/C(=C\c2cccc(O)c2O)SC(=S)N1Cc1ccccc1 | i | -1 | 1 | 1
SMILES | BH1578 lux ind | Mtb BioA inh | TcdB GH inh | FadD28 FP inh
O=c1cc[nH]c2c1ccc1c(=O)cc[nH]c12 | 0 | x | -18 | -2
N#CC1=C(N)C(C#N)(C#N)C(c2cccnc2)C2CC(c3ccccc3)CC=C12 (configuration not stated) | 25* | 16 | x | -4
O=c1cc(NCc2ccco2)c2ccccc2o1 | 26* | 1 | x | 2
Cc1ccc(NC(=O)/C(=C\c2cccs2)NC(=O)c2ccccc2)cc1 | -3 | x | x | -2
Cc1cc(C)nc(/N=C(\N)Nc2ccccc2-c2ccccc2)n1 | -1 | x | 10* | -4
O=C(O)CCN1C(=O)/C(=C/c2ccc(-c3nc4ccccc4s3)o2)SC1=S | -5 | -1 | x | u
COc1cc(/C=N/NC(=O)c2cccc([N+](=O)[O-])c2)ccc1O | i | x | 12* | 0
O=C1c2c(O)ccc(O)c2C(=O)c2c(NCCNCCO)ccc(NCCNCCO)c21 | -6 | 5 | 17* | 5
